# HEK293 tox – kills HEK 293 cells; HEK 293 viability, ATP luminescence (CellTiter-Glo), 48-72 h; Potency, µM (top dose mostly 115 µM), inactives show at the highest dose activity change, negative = cytotoxicity, hits mostly inhibitors; 94,000 compounds, 6.6% hits; further: on the % scale 0 is the no-effect control and ±100 the full control effect; nearly all actives have a fitted effect of over 60% in size
#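 ATP-coupled CellTiter-Glo luminescence served as viability read-out, recorded 10 min after reagent addition at room temperature. HEK 293 cells, 250 cells/well, had been incubated with pintool-transferred compound for 48 or 72 hr at 37 degree Celsius.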
# NIH3T3 tox – NIH 3T3 cell cytotoxicity. NIH 3T3 viability, CellTiter-Glo ATP luminescence, 48-72 h. Potency, µM (titrated, usually from 96.7 µM), for inactives: top-dose activity change, negative = cytotoxicity, usual class: inhibitors. 94,000 compounds, 4.3% hits. AID 1345082; further: on the % scale 0 is the no-effect control and ±100 the full control effect; nearly all actives have a fitted effect of over 55% in size
#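 Mouse fibroblast NIH 3T3 cells, 400 per well, received compound via pintool and were incubated for 48 or 72 hr prior to CellTiter-Glo ATP luminescence measurement.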
# FLuc inh-1 – blocks purified firefly luciferase enzyme activity. P08659. purified P. pyralis luciferase, luminescence, biochemical. Potency, µM (doses to about 115 µM), usual class: inhibitors. 76,000 compounds, 2.5% hits; further: on the % scale 0 is the no-effect control and ±100 the full control effect; nearly all actives have a fitted effect of over 65% in size
# Target sequence (P08659 whole entry, looked up): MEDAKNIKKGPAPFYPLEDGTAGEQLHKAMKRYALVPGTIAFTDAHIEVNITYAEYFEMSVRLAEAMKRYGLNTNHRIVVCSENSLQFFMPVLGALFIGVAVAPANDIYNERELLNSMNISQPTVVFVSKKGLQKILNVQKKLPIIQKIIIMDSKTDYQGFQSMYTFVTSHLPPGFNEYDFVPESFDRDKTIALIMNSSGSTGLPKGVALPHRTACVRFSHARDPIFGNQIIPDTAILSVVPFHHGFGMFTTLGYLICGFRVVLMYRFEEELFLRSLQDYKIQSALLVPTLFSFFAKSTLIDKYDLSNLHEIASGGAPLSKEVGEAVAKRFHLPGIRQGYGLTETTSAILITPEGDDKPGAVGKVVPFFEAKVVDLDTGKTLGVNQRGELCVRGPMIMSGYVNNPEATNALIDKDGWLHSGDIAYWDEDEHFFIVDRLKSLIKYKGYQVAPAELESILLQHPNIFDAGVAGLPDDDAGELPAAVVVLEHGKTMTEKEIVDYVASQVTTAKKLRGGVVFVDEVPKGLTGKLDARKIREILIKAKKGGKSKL
#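 Biochemical qHTS: compound (6-point titration) added to 10uM D-luciferin plus 10uM ATP in Tris acetate pH 7.5 buffer with Mg, Tween-20 and BSA, then purified enzyme at 10nM; light output imaged.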
# hNpr1 antagonist – antagonists of human natriuretic peptide receptor Npr1. P16066. HEK293 hNpr1 GloSensor cGMP, ANP-stimulated luminescence. Potency, µM (series often up to 46.3 µM), inactives show at the highest dose activity change, negative = inhibition, most hits filed as inhibitors. 76,000 compounds, 1.6% hits. AID 1347048; calls by dose curve; further: on the % scale 0 is the no-effect control and ±100 the full control effect; nearly all actives have a fitted effect of over 60% in size
#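 Compound pre-incubated 30 min at room temperature on GloSensor-loaded HEK293 cells stably carrying hNpr1 and the pGS-40F cGMP biosensor. Stimulation uses hNppA at 0.1 nM final; luminescence is taken at baseline and 20 min post-agonist.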
# FLuc SDR -ATP – firefly luciferase binding stabilization, ATP absent; Purified FLuc-C-HiBiT, Nano-Glo HiBiT luminescence, no ATP; 1,300 compounds, 7.8% hits; shares compounds with FLuc inh-1; Potency, µM (series often up to 32.7 µM), for the others: top-dose activation (signal gain), usual class: activators; further: nearly all actives have a fitted effect of over 55% in size
# FLuc SDR ATP – firefly luciferase binding stabilization, ATP added. shares compounds with FLuc inh-1. purified FLuc-C-HiBiT + ATP, HiBiT complementation luminescence. Potency, µM (series often up to 32.7 µM), for inactives: at the highest dose activation (gain of signal), hits mostly activators. 1,300 compounds, 8.7% hits;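 further: signal reports ligand binding via conformational change of the enzyme rather than luciferase catalysis; % of control where 0% means no effect; nearly all actives have a fitted effect of over 55% in size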
# FLuc inh-2 – inhibitors of firefly luciferase enzymatic activity; shares compounds with FLuc inh-1; purified FLuc-C-HiBiT enzyme, luciferin luminescence; Potency, µM (doses to about 32.7 µM), without a hit: at the highest dose activity change, negative = inhibition, hits mostly inhibitors; 1,300 compounds, 42% hits; AID 1963320; further: on the % scale 0 is the no-effect control and ±100 the full control effect; nearly all actives have a fitted effect of over 70% in size
# * = called active by the depositor; i = inactive; u = inconclusive; x = not tested or not shown; [ ] = remark or other dose. Only some compounds are listed: those with a hit (about 11% of all), similar ones and a draw of the others. Unless noted, the call rests on the fitted dose curve; in most records, active means well fitted curve in the direction sought with a large enough effect; inconclusive means small, poorly fitted or top-dose-only effect, or another doubt; inactive means no such curve, though single readings can be large; an effect the other way counts as inactive or inconclusive. Potency means the concentration at half of the fitted maximal effect.
SMILES,HEK293 tox,NIH3T3 tox,FLuc inh-1,hNpr1 antagonist,FLuc SDR -ATP,FLuc SDR ATP,FLuc inh-2
CCN(CC)CCOc1ccc(-c2nc3cc(Cl)ccc3s2)cc1,x,x,x,x,21%[65.7 µM],13%[65.7 µM],u
CC(C)c1noc(-c2nc(-c3ccc4c(c3)OCO4)no2)n1,u,-24%,3.5µM*,u,16%,17%,7.9µM*
COCCN1CC2CN(C(=O)Nc3ccc4c(c3)OCCO4)CC(C1)O2,-31%,-23%,x,x,x,x,x
Cc1nc(C)c(C(=O)N2CCC(Oc3ccc(-c4noc(-c5ccccc5)n4)cc3)C2)s1 (stereo not given),u,u,5.6µM*,6.3µM*,15%,10%,u
Cc1ccc(NC(=O)COc2ccc(-c3nnc4n3CCCC4)cc2)cc1F,-7%,u,i,-7%,x,x,x
COc1ccc(Nc2cc3c(nc2OC)nc(CCc2ccccc2)n3C)cn1,u,u,6.3µM*,-24%[70.6 µM],15%[49.3 µM],19%[49.3 µM],u
Cc1ccc(OCC(=O)Nc2cccc(C(=O)OCc3cc(=O)n4nc(C)sc4n3)c2)cc1,x,x,x,x,20%,u,u
CCCOc1ccccc1C(=O)Nc1ccc(-c2nc3ccc(C)cc3s2)cc1,x,x,x,x,u,u,6.2µM*
O=C(NCC1CCCCC1)C1CCc2nnc(C3CC3)n21 (stereo not given),-32%,-19%,x,x,x,x,x
O=C(c1ccc2nnc(-c3cc(C(F)(F)F)cc(C(F)(F)F)c3)n2c1)N1CCOCC1,-5%,-25%,x,x,x,x,x
Cc1ccc2nc(-c3ccc(N=Nc4cc(S(=O)(=O)O)c5ccccc5c4O)cc3)sc2c1S(=O)(=O)O,x,x,x,x,2%,2%,12µM*
COc1ccccc1-c1[nH]ncc1CN1CCCC(C(=O)NCc2ccccc2)CCNC(=O)CC1 (stereo not given),-1%,i,i,0%,x,x,x
Cc1cn2nc(C(=O)Nc3ccc(C(=O)N4CCCC4)cc3)cc2c(=O)[nH]1,u,u,7.9µM*,5%,u,u,9.9µM*
CCc1ccccc1NC(=O)Cn1c(N2CCN(c3ccccc3)CC2)nc(C)cc1=O,-12%,-2%,i,1%,x,x,x
COCCn1cnc2ccc(-c3ccsc3)nc2c1=O,2%[230 µM],u,u,2%[70.6 µM],x,x,x
CC(=O)N1CCC2(CC1)CC(CC(=O)Nc1cccc(F)c1)CCO2 (stereo not given),4%,-7%,x,x,x,x,x
COCc1nc(-c2ccc(OC3CN(C(=O)Cc4ccccc4)C3)cc2)no1,u,u,i,-24%,x,x,x
CN(C)C[C@@H]1CN(c2ncccn2)C[C@H]1NC(=O)CCCc1ccccc1,-9%,-8%,i,1%,x,x,x
Cc1c(Cl)cccc1-n1nnc(-c2nc(-c3ccc4c(c3)OCO4)no2)c1C,x,x,x,x,18%,16%,11µM*
COc1cc(OC)cc(C(=O)N2CCCN(c3cc(-c4ccc(F)cc4)[nH]n3)CC2)c1,u,-27%,i,-6%,x,x,x
C[S+](=O)([O-])N1Cc2ccccc2CC2(CCN(CC3CCNCC3)CC2)C1,2%,i,x,x,x,x,x
N#Cc1c(NC(=O)c2cccc3ccccc23)sc2c1CCCC2,x,x,x,x,12%,8%,-20%
COc1ccc(C2Cn3cnc(C(=O)N4CCC(C(=O)Nc5ccc(C)c(F)c5)CC4)c3CO2)cc1 (stereo not given),-13%,-10%,u,-18%,x,x,x
CC(=O)NC1(C)CN(Cc2ccc(-c3ccc(Oc4ccccc4)cc3)s2)C1,28µM*,28µM*,13µM*,16µM*,12%[49.3 µM],10%[49.3 µM],u
CCCn1c(C)cnc1CC1CCN(C(=O)NCCc2ccccc2)CC1,1%,-17%,i,2%,x,x,x
CCN1c2cc(C(=O)Nc3cc(OC)cc(OC)c3)ccc2C(=O)N2CCCCCC21 (stereo not given),u,u,i,-26%,x,x,x
Cc1ccc(-c2noc([C@@H]3C[C@@H](O)CN3C3CCN(C)CC3)n2)cc1F,u,u,i,5%[70.6 µM],x,x,x
